Compounds with a hit are over-represented: about 17% of the library has one in this group of screens.
TDP1 cell CPT: growth inhibition of DT40 Tdp1-/-;hTDP1 cells with camptothecin (screen for TDP1 inhibitors) | Potency, µM (highest dose often 46.2 µM), without a hit: top-dose activity change, negative = growth inhibition, hits mostly inhibitors | AID 686979 | chicken DT40 Tdp1-/-;hTDP1 cells + 20 nM CPT, ATP luminescence, 48 h | 420,000 tested, 12% active; note: % is set by controls: 0 for no effect and ±100 for the full control effect; nearly all actives have a fitted effect of over 55% in size
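Chicken DT40 Tdp1-/- cells stably complemented with human TDP1 were seeded at 400 cells/well in medium containing 20 nM camptothecin, exposed to pin-transferred compounds, and grown at 37 °C for at least 48 hr. Viability was read as ATP luminescence.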
HT1080NT lethal: kills 2HG-producing HT-1080-NT fibrosarcoma cells | HT-1080-NT fibrosarcoma viability, CellTiter-Glo ATP luminescence, 48 h | AID 686970 | 360,000 tested, 1.6% active | Potency, µM (doses to about 46.1 µM), without a hit: at the highest dose activity, negative = less viability, actives largely listed as cytotoxic;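 note: NT is the 2HG producing partner of a matched IDH1 knockdown line; 0% = DMSO-treated cells and -100% = media-only wells without cells; nearly all actives have a fitted effect of over 55% in size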
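Compounds were tested in concentration-response format on HT-1080-NT cells for 48 hours at 37 degrees C. Cell viability came from CellTiter-Glo luminescence; curves were classified by r2, response magnitude and activity.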
HT1080 IDH1KD tx: HT-1080 IDH1 knockdown cell toxicity (counter line); AID 686971; 360,000 tested, 2% active; Potency, µM (titrated, usually from 46.1 µM), for the others: at the highest dose activity, negative = toxicity, usual class: cytotoxic; HT-1080 IDH1 knockdown viability, ATP luminescence, 48 h;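 note: 0% = DMSO wells and -100% = cell-free medium wells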
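CellTiter-Glo luminescence after 48 h compound exposure at 37 degrees C of IDH1-knockdown HT-1080 cells in 5% FBS RPMI. %Activity scaled between DMSO wells and cell-free media wells, with curves fitted and assigned curve classes.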
HepG2 viability: counter-screen for TGF-b inhibitors: cytotoxicity in HepG2 cells | HepG2 CAGA-GFP viability, ATP luminescence, 18 h | Potency, µM (highest dose often 46.1 µM), without a hit: at the top dose activity change, negative = cytotoxicity, hits mostly cytotoxic | 410,000 tested, 0.76% active | AID 588856
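CellTiter-Glo luminescence gave cytotoxicity after 18 hours at 37 degrees C. The cells were HepG2 CAGA-GFP in 1% FBS DMEM, stimulated with 500 pg/mL TGF-beta after compound addition. %Activity was normalised to no-cell wells (complete cell-killing) and DMSO (no toxicity), and curves were fitted and classified.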
TGFb inhibitor: TGF-b pathway inhibition; HepG2 CAGA-GFP TGF-b/SMAD3 reporter, GFP fluorescence, 18 h; TGF-beta stimulated, 500 pg/mL final; Potency, µM (titrated, usually from 46.1 µM), for the others: at the top dose activity, negative = inhibition, actives largely listed as inhibitors; 410,000 tested, 1.2% active; AID 588855; note: % is set by controls: 0 for no effect and ±100 for the full control effect; nearly all actives have a fitted effect of over 65% in size
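Using HEPG2 CAGA-GFP reporter cells at 1000 cells/well, we pinned test compounds, stimulated with recombinant TGF-beta (500 pg/mL final) and measured total well GFP after 18 h.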
DT40 TDP1 no CPT: qHTS for Inhibitors of human tyrosyl-DNA phosphodiesterase 1 (TDP1): qHTS in cells in absence of CPT; DT40 Tdp1-/- hTDP1 cells, no CPT, ATP luminescence, 48 h; Potency, µM (highest dose often 46.2 µM), for inactives: top-dose activity change, negative = growth inhibition, most hits filed as inhibitors; 420,000 tested, 15% active; AID 686978, 2013; note: % is set by controls: 0 for no effect and ±100 for the full control effect; nearly all actives have a fitted effect of over 55% in size
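Stably hTDP1-transfected Tdp1-null chicken DT40 cells were treated with library compounds minus camptothecin and grown for at least 48 hr at 37 °C, after which cellular ATP was quantified by luminescence.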
An asterisk follows results filed as active. Calls come from the whole dose curve; as a rule, active = well fitted curve in the direction sought with a large enough effect; inconclusive = small, poorly fitted or top-dose-only effect, or another doubt; inactive = no such curve, though single readings can be large; an effect the other way counts as inactive or inconclusive. Potency is the fitted concentration of half-maximal effect.

Screening COc1ccc(C(C(=O)NC2CCCCC2)N(CC2CCCO2)C(=O)C2COc3ccccc3O2)cc1OC (stereo not drawn) returned TDP1 cell CPT -26%, HT1080NT lethal -7%, HT1080 IDH1KD tx -7%, HepG2 viability -1%, TGFb inhibitor 5% and DT40 TDP1 no CPT inconclusive.
For O=C(CN1C(=O)/C(=C/c2cccc(Br)c2)SC1=S)NC1=NCCS1 the results were TDP1 cell CPT 19%, HT1080NT lethal 13%, HT1080 IDH1KD tx 13%, HepG2 viability 12%, TGFb inhibitor 9% and DT40 TDP1 no CPT -18%.
`CC[C@]1(O)CC2CN(CCc3c([nH]c4ccccc34)[C@@](C(=O)OC)(c3cc4c(cc3OC)N(C)[C@H]3[C@@](O)(C(=O)OC)[C@H](OC(C)=O)[C@]5(CC)C=CCN6CC[C@]43[C@@H]65)C2)C1` (stereo partly drawn) gave TDP1 cell CPT 0.071µM*, HepG2 viability -28%, TGFb inhibitor inconclusive and DT40 TDP1 no CPT 0.14µM*.
`COc1ccccc1CNC(=O)c1cc(-c2cccnc2)nc2ccccc12` gave TDP1 cell CPT inconclusive, HT1080NT lethal -4%, HT1080 IDH1KD tx -12%, HepG2 viability -1%, TGFb inhibitor 3% and DT40 TDP1 no CPT inconclusive.
Screening CO[C@@H]1CN(C)C(=O)c2cc(NS(=O)(=O)c3ccc(C)cc3)ccc2OC[C@H](C)N(Cc2nccs2)C[C@H]1C returned TDP1 cell CPT inconclusive, HT1080NT lethal 1%, HT1080 IDH1KD tx 15% and DT40 TDP1 no CPT inconclusive.
Cc1ccc(C)c(Cn2c3ccccc3c3cnn(CC(=O)NC(C)c4ccccc4)c(=O)c32)c1 (stereo not drawn) was read as TDP1 cell CPT 2.9µM*, HepG2 viability -19%, TGFb inhibitor -23% and DT40 TDP1 no CPT 2.3µM*.
For CCN(CC)c1ccc2c(Cl)cc(=O)oc2c1 the results were TDP1 cell CPT 23µM*, HT1080NT lethal 3%, HT1080 IDH1KD tx -2%, HepG2 viability -19%, TGFb inhibitor inconclusive and DT40 TDP1 no CPT -29%.
`CCn1c(CCNC(=O)c2cccs2)nnc1SCC(=O)Nc1cccc(Cl)c1` gave TDP1 cell CPT 0%, HT1080NT lethal 1%, HT1080 IDH1KD tx -3%, HepG2 viability -13%, TGFb inhibitor 7% and DT40 TDP1 no CPT -12%.
For Cc1ccc(CN(C)C(=O)C2CCC(=O)N(CCc3ccccc3)C2)o1 (stereo not drawn) the results were TDP1 cell CPT inconclusive, HT1080NT lethal 9%, HT1080 IDH1KD tx 15%, HepG2 viability 3%, TGFb inhibitor -8% and DT40 TDP1 no CPT inconclusive.
CCCCN(CCCNC(=O)CN1N=C(c2ccc(C)cc2)CCC1=O)c1ccccc1 was read as TDP1 cell CPT inconclusive, HepG2 viability -82%, TGFb inhibitor 13µM* and DT40 TDP1 no CPT 15µM*.
CCN1C(=O)c2ccccc2Sc2ccc(NC(=O)c3ccc(C#N)cc3)cc21 was read as TDP1 cell CPT 21µM*, HepG2 viability 3%, TGFb inhibitor -1% and DT40 TDP1 no CPT 16µM*.
`CC(=O)c1c(O)c(C)c(O)c2c1OC1=Cc3c(c(C)nn3C)C(=O)C12C` (stereo not drawn) gave TDP1 cell CPT 16µM*, HT1080NT lethal 7%, HT1080 IDH1KD tx -2%, HepG2 viability -1%, TGFb inhibitor 3% and DT40 TDP1 no CPT 29µM*.
Nc1ccc(N2CCN(c3cccc(Cl)c3)CC2)cc1 was read as TDP1 cell CPT 13µM*, HT1080NT lethal 6%, HT1080 IDH1KD tx 1%, HepG2 viability -1%, TGFb inhibitor -37% and DT40 TDP1 no CPT 15µM*.

High-throughput results (PubChem)
